# Assay results published in PMC8384837, “Expanding the binding specificity for RNA recognition by a PUF domain”.
# Experiments:
# Test in all cases: yeast three-hybrid, YBZ-1, SC-Leu-His + 0.5 mM 3-AT, 4 days
# Conditions in all cases: tags: N-Gal4 AD-HA kept; label: inside an RPR1-promoter hybrid RNA with tandem MS2 sites; ssRNA
# PUM1 PUF domain R2-GWD = PUM1 PUF domain R2-GWD (Homo sapiens, UniProt Q14671 828-1176, N899G;Y900W;Q903D)
# Outline: (§1)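 Repeat regions from input (SC-Leu) and selection (SC-Leu-His + 0.5 mM 3-AT) plates were PCR-amplified and Illumina-sequenced after four days of growth. The cells were strain YBZ-1 with a LexA–MS2 coat fusion and a HIS3 reporter, co-expressing Pumilio-1 PUF domain libraries and matching RNA elements from a centromeric plasmid. The interaction score is the log change in variant frequency from input to selection, taken in log2 with a pseudocount of 1 for absent variants.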
# PUM1 PUF domain R2-LWM = PUM1 PUF domain R2-LWM (Homo sapiens, UniProt Q14671 828-1176, N899L;Y900W;Q903M)
# Outline: as §1
# PUM1 PUF domain R1-TSR = PUM1 PUF domain R1-TSR (Homo sapiens, UniProt Q14671 828-1176, S863T;R864S;Q867R)
# Outline: as §1
# PUM1 PUF domain R1-QLD = PUM1 PUF domain R1-QLD (Homo sapiens, UniProt Q14671 828-1176, S863Q;R864L;Q867D)
# Outline: as §1
# PUM1 PUF domain R1-RTE = PUM1 PUF domain R1-RTE (Homo sapiens, UniProt Q14671 828-1176, S863R;R864T;Q867E)
# Outline: as §1
# PUM1 PUF domain R6-SWH = target: T1, PUM1 PUF domain R6-SWH (Homo sapiens, UniProt Q14671 828-1176, N1043S;Y1044W;Q1047H)
# T1 sequence: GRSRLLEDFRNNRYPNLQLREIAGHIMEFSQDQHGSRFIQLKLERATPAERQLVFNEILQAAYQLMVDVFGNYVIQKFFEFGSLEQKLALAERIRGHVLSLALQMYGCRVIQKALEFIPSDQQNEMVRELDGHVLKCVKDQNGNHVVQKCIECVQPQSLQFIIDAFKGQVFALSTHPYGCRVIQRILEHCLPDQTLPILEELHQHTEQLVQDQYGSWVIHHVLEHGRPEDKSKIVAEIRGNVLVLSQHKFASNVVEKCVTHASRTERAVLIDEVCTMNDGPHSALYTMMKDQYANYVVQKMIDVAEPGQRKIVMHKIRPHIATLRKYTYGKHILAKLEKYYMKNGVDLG
# Outline: as §1
# PUM1 PUF domain R5-RSI = PUM1 PUF domain R5-RSI (Homo sapiens, UniProt Q14671 828-1176, C1007R;R1008S;Q1011I)
# Outline: as §1
# PUM1 PUF domain R8-LRR = PUM1 PUF domain R8-LRR (Homo sapiens, UniProt Q14671 828-1176, N1122L;Y1123R;Q1126R)
# Outline: as §1
# PUM1 PUF domain R8-RPR = PUM1 PUF domain R8-RPR (Homo sapiens, UniProt Q14671 828-1176, N1122R;Y1123P;Q1126R)
# Outline: as §1
# PUM1 PUF domain R8-GYK = PUM1 PUF domain R8-GYK (Homo sapiens, UniProt Q14671 828-1176, N1122G;Q1126K)
# Outline: as §1
# PUM1 PUF domain R5-WWA = PUM1 PUF domain R5-WWA (Homo sapiens, UniProt Q14671 828-1176, C1007W;R1008W;Q1011A)
# Outline: as §1
sequence,measurement,setting,value
GGCUAGAACUAGUGGAUCCCCCGGCGCCCGGCGGCUCGAGCCCGGGUAAGUGUAAAGAGUCUGCAUGCCGCCGGGCGCCAUGCCUGCAGGUCGACUCUAGAAAACAUG,binding signal,PUM1 PUF domain R2-GWD,10.1 log2 enrichment (interaction score)
GGCUAGAACUAGUGGAUCCCCCGGCGCCCGGCGGCUCGAGCCCGGGUAAGUGUAAAAAGUCUGCAUGCCGCCGGGCGCCAUGCCUGCAGGUCGACUCUAGAAAACAUG,binding signal,PUM1 PUF domain R2-GWD,3.74 log2 enrichment (interaction score)
same,binding signal,PUM1 PUF domain R2-LWM,7 log2 enrichment (interaction score)
GGCUAGAACUAGUGGAUCCCCCGGCGCCCGGCGGCUCGAGCCCGGGUAAGUGUAAAUUGUCUGCAUGCCGCCGGGCGCCAUGCCUGCAGGUCGACUCUAGAAAACAUG,binding signal,PUM1 PUF domain R1-TSR,0.81 log2 enrichment (interaction score)
same,binding signal,PUM1 PUF domain R1-QLD,4.86 log2 enrichment (interaction score)
same,binding signal,PUM1 PUF domain R1-RTE,2.65 log2 enrichment (interaction score)
GGCUAGAACUAGUGGAUCCCCCGGCGCCCGGCGGCUCGAGCCCGGGUAAGUGAAAAUAGUCUGCAUGCCGCCGGGCGCCAUGCCUGCAGGUCGACUCUAGAAAACAUG,binding signal,PUM1 PUF domain R6-SWH,2.64 log2 enrichment (interaction score)
GGCUAGAACUAGUGGAUCCCCCGGCGCCCGGCGGCUCGAGCCCGGGUAAGUGUUAAUAGUCUGCAUGCCGCCGGGCGCCAUGCCUGCAGGUCGACUCUAGAAAACAUG,binding signal,PUM1 PUF domain R5-RSI,3 log2 enrichment (interaction score)
GGCUAGAACUAGUGGAUCCCCCGGCGCCCGGCGGCUCGAGCCCGGGUAAGCGUAAAUAGUCUGCAUGCCGCCGGGCGCCAUGCCUGCAGGUCGACUCUAGAAAACAUG,binding signal,PUM1 PUF domain R8-LRR,3.25 log2 enrichment (interaction score)
same,binding signal,PUM1 PUF domain R8-RPR,2.38 log2 enrichment (interaction score)
same,binding signal,PUM1 PUF domain R8-GYK,4.76 log2 enrichment (interaction score)
GGCUAGAACUAGUGGAUCCCCCGGCGCCCGGCGGCUCGAGCCCGGGUAAGUGUGAAUAGUCUGCAUGCCGCCGGGCGCCAUGCCUGCAGGUCGACUCUAGAAAACAUG,binding signal,PUM1 PUF domain R5-WWA,2.58 log2 enrichment (interaction score)
